From US20200407704, “FUSION PROTEINS AND METHODS FOR SITE-DIRECTED GENOME EDITING” (The Regents of the University of California, published 2020)

T1: hADAR2d (ADAR2 deaminase domain, hADAR2-D WT) (Homo sapiens)
T1 chain: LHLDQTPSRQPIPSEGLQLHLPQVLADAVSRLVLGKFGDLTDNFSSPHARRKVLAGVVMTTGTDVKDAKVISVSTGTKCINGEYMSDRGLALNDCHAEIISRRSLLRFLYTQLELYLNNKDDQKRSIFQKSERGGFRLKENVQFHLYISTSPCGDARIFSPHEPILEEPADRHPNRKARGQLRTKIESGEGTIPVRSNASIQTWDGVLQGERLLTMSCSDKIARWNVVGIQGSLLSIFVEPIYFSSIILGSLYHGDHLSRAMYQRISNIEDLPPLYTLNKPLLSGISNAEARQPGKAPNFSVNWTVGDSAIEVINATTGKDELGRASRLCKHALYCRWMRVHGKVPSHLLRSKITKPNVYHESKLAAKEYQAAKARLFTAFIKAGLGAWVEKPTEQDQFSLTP


Assays:
[1] = biological target: T1, hADAR2d (ADAR2 deaminase domain, …); assay: deamination rate, 300 nM enzyme; settings: tags: Ni-NTA purified (His10, TEV site); label: internal 32P
Protocol: For the partially 2′-deoxy-modified substrates, the final reaction volume was 10 μL. The final enzyme concentration was 300 nM. The final RNA concentration was 10 nM. The final reaction solution contained 16 mM Tris-HCl, pH 7.4, 3.3% glycerol, 1.6 mM EDTA, 0.003% NP-40, 60 mM KCl, 7.1 mM NaCl, 0.5 mM DTT, 160 units/mL RNasin, and 1 μg/mL yeast tRNA. Reactions were quenched by adding 190 μL 95° C. nuclease-free water followed by incubation at 95° C. for 5 minutes. Deaminated products were purified by phenol-chloroform extraction and ethanol precipitation. The product-containing solution was lyophilized to dryness and suspended in 50 μL of 1×TE solution, followed by digestion with nuclease P1. The resulting 5′-mononucleotides were resolved by thin-layer chromatography (TLC, Macherey-Nagel) (22). The TLC was visualized by exposure to storage phosphor imaging plates (Molecular Dynamics) on a Typhoon phosphorimager (Molecular Dynamics) and quantified by volume integration using ImageQuant software (Molecular Dynamics). […] Statistical significance between groups was determined by t tests using QuickCalcs (GraphPad Software). hADAR2 wt deamination was carried out twice, deamination with other proteins was carried out in triplicate.

[2] = biological target: T1, hADAR2d (ADAR2 deaminase domain, …); assay: rate stated as similar to substrate b; settings: tags: Ni-NTA purified (His10, TEV site); label: internal 32P
Protocol: This reconstituted solution was heated to 65° C. for 5 minutes. After the solution was slowly cooled to room temperature, 1.5 μL of RNasin ([…]), 5 μL of 4 mM ATP, and 1 μL of T4 DNA ligase (400 U/μL) were added to the solution so that the final reaction volume was 20 μL . The reaction was incubated at 30° C. for 2 hours, then 2 μL of 40 μM trap DNA were added to the splint ligation reaction. The splint ligation products were purified as described above. Purified ³²P labeled top strand was hybridized with the corresponding bottom strand 24-nt oligonucleotide as described above. Deamination reactions were carried out as previously described (21) with the following modifications. For the partially 2′-deoxy-modified substrates, the final reaction volume was 10 μL. The final enzyme concentration was 300 nM. The final RNA concentration was 10 nM. The final reaction solution contained 16 mM Tris-HCl, pH 7.4, 3.3% glycerol, 1.6 mM EDTA, 0.003% NP-40, 60 mM KCl, 7.1 mM NaCl, 0.5 mM DTT, 160 units/mL RNasin, and 1 μg/mL yeast tRNA. Reactions were quenched by adding 190 μL 95° C. nuclease-free water followed by incubation at 95° C. for 5 minutes. […] The TLC was visualized by exposure to storage phosphor imaging plates (Molecular Dynamics) on a Typhoon phosphorimager (Molecular Dynamics) and quantified by volume integration using ImageQuant software (Molecular Dynamics). […]

| Binder | relative deamination rate [1] [fold slower than N1] | binding signal [2] [fold slower than N1] |
| --- | --- | --- |
| partially deoxy duplex (substrate b) (mixed, 2'-deoxy at top UAGA and at bottom C opposite edited A) RNA 1: GCUCGCGAUGCUAGAGGGCUCUGC RNA 2: GCAGAGCCCCCCAGCAUCGCGAGC | ~15 |  |
| partially deoxy duplex (substrate c) (mixed, 2'-deoxy at top UAGA) RNA 1: GCUCGCGAUGCUAGAGGGCUCUGC RNA 2: GCAGAGCCCCCCAGCAUCGCGAGC |  | ~15 |
